Results taken from PubChem BioAssay (EPA / NIEHS).
Records with an inconclusive call do not appear. Active and inactive are the calls of the source. How the source made its calls, unless noted: active means hit-call score of the fitted dose curve at least 0.9, where 1 is the maximum; inactive means score below 0.9.

Tests used:
[1] = biological target: human RAR-related Orphan Receptor gamma (RORg), RORC (gene 6097) (UniProt P51449); test: ATG_RORg_TRANS: Attagene TRANS-FACTORIAL HepG2 Assay for human RAR-related Orphan Receptor gamma (RORg) (AID 2283011; active means hit-call score of the fitted dose curve at least 0.9, where 1 is the maximum)
human RAR-related Orphan Receptor gamma (RORg), RORC (gene 6097), sequence (P51449 whole entry, looked up, the tested form may be a part): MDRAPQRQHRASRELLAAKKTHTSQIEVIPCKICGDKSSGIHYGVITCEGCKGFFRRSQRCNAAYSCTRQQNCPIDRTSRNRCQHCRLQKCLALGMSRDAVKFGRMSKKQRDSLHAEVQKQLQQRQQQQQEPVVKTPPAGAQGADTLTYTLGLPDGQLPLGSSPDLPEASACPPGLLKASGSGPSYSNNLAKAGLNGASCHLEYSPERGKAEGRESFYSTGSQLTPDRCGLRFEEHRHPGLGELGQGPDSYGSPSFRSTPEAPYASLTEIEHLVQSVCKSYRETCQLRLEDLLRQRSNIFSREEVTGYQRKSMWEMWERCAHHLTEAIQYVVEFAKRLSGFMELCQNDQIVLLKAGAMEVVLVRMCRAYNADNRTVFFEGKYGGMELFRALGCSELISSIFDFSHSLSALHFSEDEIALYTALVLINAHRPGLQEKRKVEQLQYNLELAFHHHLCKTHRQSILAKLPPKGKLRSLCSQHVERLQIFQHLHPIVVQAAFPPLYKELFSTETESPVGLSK
Outline: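 Activity is scored as increase in GAL4-UAS reporter mRNA over DMSO, detected by fluorescent RT-PCR and capillary electrophoresis in HepG2 cells transiently expressing a RORg-Gal4 chimera, 24 h after dosing.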

[2] = biological target: human Retinoid X Receptor beta (RXRb), RXRB (gene 6257) (UniProt P28702); test: ATG_RXRb_TRANS: Attagene TRANS-FACTORIAL HepG2 Assay for human Retinoid X Receptor beta (RXRb) (AID 2283013; active means hit-call score of the fitted dose curve at least 0.9, where 1 is the maximum)
human Retinoid X Receptor beta (RXRb), RXRB (gene 6257), sequence (P28702 whole entry, looked up, the tested form may be a part): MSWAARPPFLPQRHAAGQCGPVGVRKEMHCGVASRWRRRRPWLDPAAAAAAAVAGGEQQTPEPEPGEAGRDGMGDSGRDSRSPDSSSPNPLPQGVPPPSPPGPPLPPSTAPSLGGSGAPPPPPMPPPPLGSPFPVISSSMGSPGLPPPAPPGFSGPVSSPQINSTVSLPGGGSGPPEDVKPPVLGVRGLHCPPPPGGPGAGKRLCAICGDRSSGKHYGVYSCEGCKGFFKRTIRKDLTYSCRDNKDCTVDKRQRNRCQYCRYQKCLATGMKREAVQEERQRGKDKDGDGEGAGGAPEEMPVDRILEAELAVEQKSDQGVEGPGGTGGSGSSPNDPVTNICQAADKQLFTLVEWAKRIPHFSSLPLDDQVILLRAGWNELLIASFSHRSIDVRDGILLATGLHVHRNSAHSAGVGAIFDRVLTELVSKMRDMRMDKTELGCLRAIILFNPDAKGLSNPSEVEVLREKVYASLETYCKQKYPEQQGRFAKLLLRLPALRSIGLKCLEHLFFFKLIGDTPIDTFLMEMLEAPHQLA
Outline: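 Read-out: reporter mRNA induction via RT-PCR plus capillary electrophoresis fluorescence, analysed as signal increase relative to DMSO. Cells were human HepG2, transiently transfected with GAL4-UAS reporter constructs and chimeric receptor-Gal4 fusions, dosed for 24 h.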

[3] = biological target: human Thyroid Receptor alpha (THRa1), THRA (gene 7067) (UniProt P10827); test: ATG_THRa1_TRANS: Attagene TRANS-FACTORIAL HepG2 Assay for human Thyroid Receptor alpha (THRa1) (AID 2283014; active means hit-call score of the fitted dose curve at least 0.9, where 1 is the maximum)
human Thyroid Receptor alpha (THRa1), THRA (gene 7067), sequence (P10827 whole entry, looked up, the tested form may be a part): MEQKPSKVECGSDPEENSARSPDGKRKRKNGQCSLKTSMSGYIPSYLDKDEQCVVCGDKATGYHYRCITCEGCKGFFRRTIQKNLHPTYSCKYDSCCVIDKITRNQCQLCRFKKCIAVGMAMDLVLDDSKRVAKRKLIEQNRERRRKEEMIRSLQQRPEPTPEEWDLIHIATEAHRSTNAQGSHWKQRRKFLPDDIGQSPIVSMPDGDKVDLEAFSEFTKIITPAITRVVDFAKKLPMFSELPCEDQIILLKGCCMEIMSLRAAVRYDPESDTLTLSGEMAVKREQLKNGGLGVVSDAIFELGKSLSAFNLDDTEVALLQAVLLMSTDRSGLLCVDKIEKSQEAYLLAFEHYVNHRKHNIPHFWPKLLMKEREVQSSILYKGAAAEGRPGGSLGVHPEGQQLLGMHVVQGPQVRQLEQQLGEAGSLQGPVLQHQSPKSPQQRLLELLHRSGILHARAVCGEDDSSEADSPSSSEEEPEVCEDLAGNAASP
Outline: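 First, HepG2 cells receive multiple GAL4-UAS reporter units and the chimeric receptor. They are then dosed for 24 h, after which RNA is reverse-transcribed, amplified, labelled, HpaI-cut and sized by capillary electrophoresis; gain relative to DMSO is scored.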

[4] = read-out: E-selectin (Homo sapiens) (UniProt P16581); test: BSK_3C_Eselectin: BioMAP Diversity Plus: 3C Assay for Eselectin Biomarker Activity (AID 2283015); details: primary human endothelial cells (HUVEC); actives raise or lower the signal;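 further: cell surface E-selectin protein quantified by ELISA 24 h after dosing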
Outline: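 Human vascular endothelium from umbilical vein is exposed to test chemicals for 24 h. E-selectin levels are read by ELISA and compared with DMSO controls.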

[5] = read-out: Interleukin-1 alpha (IL1a), IL1A (gene 3552); test: BSK_BE3C_IL1a: BioMAP Diversity Plus: BE3C Assay for Interleukin-1 alpha (IL1a) Biomarker Activity (AID 2283016); details: primary human bronchial epithelial cells; actives raise or lower the signal
Outline: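 ELISA read-out of IL-1a from human lung bronchial epithelial primary cells, 24 h post-dose. Gain or loss of signal fitted relative to DMSO negative control.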

[6] = read-out: Monocyte Chemoattractant Protein-1 (MCP1), CCL2 (gene 6347); test: BSK_3C_MCP1: BioMAP Diversity Plus: 3C Assay for Monocyte Chemoattractant Protein-1 (MCP1) Biomarker Activity (AID 2283017); details: primary human endothelial cells (HUVEC); actives raise or lower the signal
Outline: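 Endothelial cells from human umbilical vein are dosed with chemical, cultured 24 h, then assayed for MCP-1 by ELISA; both increases and decreases are modelled against DMSO controls.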

[7] = read-out: Monocyte Chemoattractant Protein-1 (MCP1), CCL2 (gene 6347); test: BSK_4H_MCP1: BioMAP Diversity Plus: 4H Assay for Monocyte Chemoattractant Protein-1 (MCP1) Biomarker Activity (AID 2283018); details: primary human endothelial cells (HUVEC); actives raise or lower the signal
Outline: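 HUVEC primary cells, 24 h post-dose, MCP-1 by ELISA. Gain or loss of signal fitted bidirectionally vs DMSO baseline. Cytotoxicity: SRB stain (0.1% after 10% TCA fixation), read 560 nm, parallel cultures.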

[8] = read-out: Human Leukocyte Antigen - DR isotype (HLADR), HLA-DRA (gene 3122); test: BSK_3C_HLADR: BioMAP Diversity Plus: 3C Assay for Human Leukocyte Antigen - DR isotype (HLADR) Biomarker Activity (AID 2283019); details: primary human endothelial cells (HUVEC); actives raise or lower the signal
Outline: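 Endothelial cells from human umbilical vein are treated with test chemical; after 24 h, HLA-DR levels are measured by ELISA. Data are fitted in both directions using DMSO as the baseline.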

[9] = read-out: Interleukin-8 (IL8), CXCL8 (gene 3576); test: BSK_3C_IL8: BioMAP Diversity Plus: 3C Assay for Interleukin-8 (IL8) Biomarker Activity (AID 2283020); details: primary human endothelial cells (HUVEC); actives raise or lower the signal
Outline: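 HUVEC, 3C stimulation; 24 h compound exposure; IL-8 read by ELISA; gain or loss of signal fitted relative to DMSO control.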

[10] = read-out: Monokine induced gamma interferon (MIG), CXCL9 (gene 4283); test: BSK_3C_MIG: BioMAP Diversity Plus: 3C Assay for Monokine induced gamma interferon (MIG) Biomarker Activity (AID 2283021); details: primary human endothelial cells (HUVEC); actives raise or lower the signal
Outline: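 HUVEC, 3C system; 24 h chemical exposure; MIG by ELISA; bidirectional fit vs DMSO baseline.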

[11] = biological target: human Vitamin D Receptor (VDR), VDR (gene 7421) (UniProt P11473); test: ATG_VDR_TRANS: Attagene TRANS-FACTORIAL HepG2 Assay for human Vitamin D Receptor (VDR) (AID 2283022; active means hit-call score of the fitted dose curve at least 0.9, where 1 is the maximum)
human Vitamin D Receptor (VDR), VDR (gene 7421), sequence (P11473 whole entry, looked up, the tested form may be a part): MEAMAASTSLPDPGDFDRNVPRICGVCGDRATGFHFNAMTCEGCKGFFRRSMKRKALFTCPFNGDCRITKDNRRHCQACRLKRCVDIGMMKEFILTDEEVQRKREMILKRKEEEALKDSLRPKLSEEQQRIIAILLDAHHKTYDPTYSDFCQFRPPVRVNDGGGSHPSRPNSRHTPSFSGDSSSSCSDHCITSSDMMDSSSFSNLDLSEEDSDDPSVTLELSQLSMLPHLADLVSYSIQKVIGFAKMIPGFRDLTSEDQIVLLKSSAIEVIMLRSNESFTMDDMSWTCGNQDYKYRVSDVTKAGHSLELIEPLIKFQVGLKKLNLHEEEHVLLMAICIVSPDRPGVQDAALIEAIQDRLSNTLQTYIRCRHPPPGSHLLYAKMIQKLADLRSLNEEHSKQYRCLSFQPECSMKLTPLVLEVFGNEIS
Outline: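 Fluorescence of labelled reporter cDNA fragments, resolved by capillary electrophoresis, gives mRNA induction after 24 h treatment of HepG2 cells carrying transfected Gal4-fusion reporter units. Activity is fitted in the positive direction with DMSO as baseline.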

[12] = BSK_3C_SRB: Viability Assessment in the BioMAP Diversity Plus: 3C Assay (AID 2283023); details: primary human endothelial cells (HUVEC);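 further: cells read 24 h after compound dosing; fitted both ways against DMSO so a hit may be signal rise or drop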
Outline: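 Cells were dosed with chemical, cultured 24 h, fixed with 10% TCA, stained with 0.1% SRB and read at 560 nm. Human umbilical vein endothelium was used; DMSO served as negative control and baseline.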

[13] = read-out: Matrix Metallopeptidase 1 (MMP1), MMP1 (gene 4312); test: BSK_BE3C_MMP1: BioMAP Diversity Plus: BE3C Assay for Matrix Metallopeptidase 1 (MMP1) Biomarker Activity (AID 2283024); details: primary human bronchial epithelial cells; actives raise or lower the signal
Outline: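 ELISA read-out of MMP1 in human lung bronchial epithelial primary cultures, 24 h post-dose; bidirectional curve fit vs DMSO baseline, gain or loss of signal scored.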

[14] = BSK_3C_Vis: BioMAP Diversity Plus: 3C Assay for Morphology Visualization (AID 2283025); details: primary human endothelial cells (HUVEC);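 further: fitted both ways so gain or loss versus DMSO counts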
Outline: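 HUVEC, 3C system; light microscopy of morphology at 24 h post-dose. Bidirectional fit vs DMSO baseline. Secondary readout, background-control function.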

[15] = read-out: Pselectin, SELP (gene 6403); test: BSK_4H_Pselectin: BioMAP Diversity Plus: 4H Assay for Pselectin Biomarker Activity (AID 2283026); details: primary human endothelial cells (HUVEC); actives raise or lower the signal
Outline: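 HUVEC, 24 h chemical exposure; P-selectin read by ELISA. Bidirectional curve fit vs DMSO baseline; gain or loss of signal scored.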

[16] = BSK_4H_SRB: Viability Assessment in the BioMAP Diversity Plus: 4H Assay (AID 2283027); details: primary human endothelial cells (HUVEC);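 further: cells exposed to compound for 24 h before staining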;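 on AC50: curves fitted both ways versus DMSO so AC50 may be loss or gain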
Outline: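 Cytotoxicity readout: sulforhodamine B (0.1%) staining of total protein after 10% TCA fixation, measured at 560 nm in human umbilical vein endothelium at 24 h. DMSO set the baseline; fitting was bidirectional.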

[17] = BSK_BE3C_SRB: Viability Assessment in the BioMAP Diversity Plus: BE3C Assay (AID 2283028); details: primary human bronchial epithelial cells
Outline: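 Overt cytotoxicity was assessed as total protein in confluent human primary bronchial epithelial cultures 24 h after chemical addition, using 0.1% sulforhodamine B staining read at 560 nm.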

[18] = read-out: Thrombomodulin, THBD (gene 7056); test: BSK_3C_Thrombomodulin: BioMAP Diversity Plus: 3C Assay for Thrombomodulin Biomarker Activity (AID 2283029); details: primary human endothelial cells (HUVEC); actives raise or lower the signal
Outline: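 HUVEC, 3C conditions; compound 24 h; thrombomodulin by ELISA; bidirectional curve fit vs DMSO baseline; parallel SRB total-protein staining for cytotoxicity.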

[19] = read-out: Urokinase-type plasminogen activator receptor (uPAR), PLAUR (gene 5329); test: BSK_4H_uPAR: BioMAP Diversity Plus: 4H Assay for Urokinase-type plasminogen activator receptor (uPAR) Biomarker Activity (AID 2283030); details: primary human endothelial cells (HUVEC); actives raise or lower the signal
Outline: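 Chemicals are dosed onto human vascular endothelial primary cells (umbilical vein). After 24 h, uPAR is read by ELISA. Gain or loss of signal is fitted relative to DMSO.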

[20] = biological target: Retinoic acid receptor RXR-alpha (Homo sapiens) (UniProt P19793); test: ATG_RXRa_TRANS: Attagene TRANS-FACTORIAL HepG2 Assay for human Retinoid X Receptor alpha (RXRa) (AID 2283012; active means hit-call score of the fitted dose curve at least 0.9, where 1 is the maximum)
Retinoic acid receptor RXR-alpha (Homo sapiens), sequence (P19793 whole entry, looked up, the tested form may be a part): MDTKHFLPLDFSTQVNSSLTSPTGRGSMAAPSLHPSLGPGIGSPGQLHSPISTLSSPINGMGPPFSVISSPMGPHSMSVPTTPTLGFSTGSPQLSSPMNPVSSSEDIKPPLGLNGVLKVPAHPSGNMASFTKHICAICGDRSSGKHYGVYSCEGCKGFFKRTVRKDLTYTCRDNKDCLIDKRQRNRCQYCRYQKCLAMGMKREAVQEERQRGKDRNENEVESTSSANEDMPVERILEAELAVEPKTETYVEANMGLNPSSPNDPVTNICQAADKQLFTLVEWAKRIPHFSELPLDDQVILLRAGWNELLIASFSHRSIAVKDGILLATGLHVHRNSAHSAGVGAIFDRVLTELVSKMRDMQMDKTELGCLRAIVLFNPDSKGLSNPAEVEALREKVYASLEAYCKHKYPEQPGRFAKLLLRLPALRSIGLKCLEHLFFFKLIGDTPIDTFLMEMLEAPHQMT
Outline: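 Read-out: fluorescent reporter-transcript fragments quantified by capillary electrophoresis after RT-PCR. Transiently transfected HepG2 cells carrying GAL4-UAS reporters and NR-GAL4 chimeras were exposed to chemical for 24 h; activity scored as increase over DMSO.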

Measured: AC50

E-selectin (Homo sapiens), sequence (P16581 whole entry, looked up): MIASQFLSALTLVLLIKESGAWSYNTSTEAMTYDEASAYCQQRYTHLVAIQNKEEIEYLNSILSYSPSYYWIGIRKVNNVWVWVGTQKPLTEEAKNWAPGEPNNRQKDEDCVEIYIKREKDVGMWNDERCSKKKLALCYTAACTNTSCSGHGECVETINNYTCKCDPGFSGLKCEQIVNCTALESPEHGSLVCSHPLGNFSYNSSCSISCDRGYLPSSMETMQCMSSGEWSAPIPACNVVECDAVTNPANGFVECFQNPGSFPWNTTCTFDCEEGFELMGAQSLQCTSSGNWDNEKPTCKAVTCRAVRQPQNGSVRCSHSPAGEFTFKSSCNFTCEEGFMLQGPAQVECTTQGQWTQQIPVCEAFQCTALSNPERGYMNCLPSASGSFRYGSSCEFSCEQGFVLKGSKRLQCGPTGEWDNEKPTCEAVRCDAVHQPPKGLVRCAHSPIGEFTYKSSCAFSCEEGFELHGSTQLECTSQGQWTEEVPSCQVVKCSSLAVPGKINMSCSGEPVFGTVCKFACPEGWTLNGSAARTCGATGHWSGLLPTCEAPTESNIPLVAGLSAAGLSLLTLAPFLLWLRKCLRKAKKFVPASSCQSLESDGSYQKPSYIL

CCN(CC)c1nc(C)cc(OP(=S)(OC)OC)n1
active: [2] 33.7 µM | [12] 29.4 µM | [13] 20 µM
not listed: [20]
inactive: all other assays above

CCCCC(O)(Cn1cncn1)c1ccc(Cl)cc1Cl (stereo unspecified)
active: [8] 20 µM | [13] 12.8 µM | [16] 14.3 µM
not listed: [2] | [3] | [11]
inactive: all other assays above

Cc1nc(N(C)C)nc(OC(=O)N(C)C)c1C
not listed: [2] | [11] | [16]
inactive: all other assays above

CCC(C)n1c(=O)[nH]c(C)c(Br)c1=O (stereo unspecified)
not listed: [20]
inactive: all other assays above

CCSC(=O)N1CCCCCC1
not listed: [3] | [11] | [20]
inactive: all other assays above

CC(C)N1C(=O)c2ccccc2NS1(=O)=O
not listed: [3] | [16] | [20]
inactive: all other assays above
